A number with no mark means an inactive call. Calls of active or inactive are those of the source. Rule as the data show it: active = fold change permeability below about 0.7 or above about 1.3; inactive = in between.
test: compounds altering in vitro BBB leakiness – cell-based, FITC-avidin fluorescence, HTS, primary screen (AID 1963498); conditions: brain endothelial barrier, actives lie on both sides; also: test concentration not given here

| Compound | fold change permeability |
| --- | --- |
| CP(=O)(O)C1=CCNCC1 | 1.4 (active) |
| CCCCCCCCCCCCCC(=O)O[C@@H]1[C@@H](C)[C@@]2(O)[C@@H](C=C(CO)C[C@]3(O)C(=O)C(C)=C[C@@H]23)[C@@H]2C(C)(C)[C@]12OC(C)=O | 1.1 |
| CC(N)Cc1c[nH]c2ccc(OCc3cccs3)cc12 (stereo not given) | 1.3 (active) |
| Nc1ccc(CCN2CCN(c3cccc(C(F)(F)F)c3)CC2)cc1 | 1.8 (active) |
| O=C(CCCN1CCC2(CC1)C(=O)NCN2c1ccccc1)c1ccc(F)cc1 | 1 |
| O=P(O)(O)C(O)(Cc1cnc2ccccn12)P(=O)(O)O | 0.8 |
| NC(=NCCC[C@H](N)C(=O)O)N[N+](=O)[O-] | 1 |
| NCCc1c[nH]c2ccccc12 | 1.4 (active) |
| CC(C(O)c1ccc(O)cc1)N1CCC(Cc2ccccc2)CC1 (stereo not given) | 1.3 (active) |
| CC(C)C[C@H](NP(=O)(O)O[C@@H]1O[C@@H](C)[C@H](O)[C@@H](O)[C@H]1O)C(=O)N[C@@H](Cc1c[nH]c2ccccc12)C(=O)O | 1.4 (active) |
| N=C(N)c1ccc(CS(=O)(=O)F)cc1 | 1.2 |
| CCC1(C2=NCCN2)Cc2ccccc2O1 (stereo not given) | 1 |
| NNC(=O)c1ccc(O)cc1 | 0.8 |
| COc1cc(C(O)CN)ccc1O (stereo not given) | 0.9 |
| CN[C@@H]1C[C@@H](c2ccc(Cl)c(Cl)c2)c2ccccc21 | 1.2 |
| OCc1cnc[nH]1 | 1.1 |
| CCCN(CCC)C1CCc2ccc(O)cc2C1 (stereo not given) | 1.1 |
| O=C[C@H](Cl)[C@@H](O)[C@H](O)[C@H](O)CO | 1.1 |
| O=[N+]([O-])/C=C/c1ccc2c(c1)OCO2 | 1.4 (active) |
| C[N+](C)(C)CC#CCN1CCCC1=O | 1 |

— PubChem BioAssay
